Experimental data as given in PubChem BioAssay (Tox21).
Inconclusive results are not listed. Active and inactive are the calls of the source. Unless noted, calls come from the whole dose curve; as a rule, active = well fitted curve in the direction sought with a large enough effect in the repeat runs; inconclusive = weak or mixed curves; inactive = no such curve, though single readings can be large; an effect the other way counts as inactive or inconclusive.

How the values were obtained:
[1] = qHTS assay to identify small molecule phospholipidosis (PLD) inducers (AID 1259344; active = well fitted curve in the direction sought with a large enough effect; an effect the other way counts as inactive or inconclusive); settings: HepG2 phospholipidosis, LipidTOX Red imaging, 24 h; series mostly up to 38.3 µM
Outline: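 Phospholipid accumulation was scored by imaging: fixed, Hoechst-counterstained HepG2 cells stained with LipidTOX Red after 24 h compound exposure at 37 C. Read-outs were pit count and pit intensity per well or per cell, with amiodarone and DMSO controls.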

[2] = qHTS assay to identify small molecule HDAC inhibitors (AID 1259364); settings: HCT-116 HDAC-Glo I/II luminescence, 2 h; series mostly up to 92.4 µM; note: potency is the fitted concentration of half-maximal effect;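 note: wild-type HCT-116 cells with endogenous class I/II HDAC activity; nearly all actives have a fitted effect of over 45% in size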; for activity change, negative = inhibition: top concentration of the series differs between compounds
Outline: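 HCT-116 (wild type), 1,500 cells/well, overnight; compound 2 hr 37C 5% CO2; HDAC-Glo I/II reagent 30 min RT; luminescence readout.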

[3] = qHTS assay to identify small molecule HDAC inhibitors - cell viability counter screen (AID 1259365); settings: HCT-116 viability, CellTiter-Glo ATP luminescence, 2 h; series mostly up to 92.4 µM; note: nearly all actives have a fitted effect of over 50% in size
Outline: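 HCT-116 (wild type), 1,500 cells/well, overnight 37C/5% CO2; compound in DMSO 2hr; CellTiter-Glo 30min RT; luminescence read.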

[4] = qHTS assay to identify small molecule agonists of the sonic hedgehog signaling (Shh) pathway - cell viability counter screen (AID 1259366); settings: NIH/3T3 Gli1-Luc viability, CellTiter-Fluor, 24 h; series mostly up to 92.4 µM; note: nearly all actives have a fitted effect of over 50% in size
Outline: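 CellTiter-Fluor fluorescence read-out, 1 hr at 37C, added after 23hr compound exposure. Cells: 3T3 Gli1-Luc, an NIH/3T3 clone with stably integrated Gli1-Luc reporter, plated 4hr before compound.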

[5] = qHTS assay to identify small molecule antagonists of the sonic hedgehog signaling (Shh) pathway - cell viability counter screen (AID 1259367); settings: NIH/3T3 Gli1-Luc viability, CellTiter-Fluor, 24 h; series mostly up to 92.4 µM; note: nearly all actives have a fitted effect of over 55% in size
Outline: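 Viability was read by CellTiter-Fluor fluorescence in the same wells, reagent added 23 hr into compound treatment and incubated 1 hr at 37C. The 3T3 Gli1-Luc reporter cells (2,000/well) received conditioned medium after compound and ran 24 hr.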

[6] = qHTS assay to identify small molecule agonists of the sonic hedgehog signaling (Shh) pathway (AID 1259368; calls by dose curve;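 note: NIH/3T3-derived 3T3Gli1-Luc cells carrying a stable Gli1-driven firefly luciferase reporter; nearly all actives have a fitted effect of over 15% in size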); settings: NIH/3T3 Gli1-Luc reporter, luciferase, 24 h, hits give high values; series mostly up to 92.4 µM
Outline: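 Read-out: firefly luciferase luminescence from a Gli1 response element reporter stably integrated in NIH/3T3-derived 3T3Gli1-Luc cells, measured 30 min at room temperature after reagent addition. Compound exposure lasted 24 hr at 37 C, 5% CO2.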

[7] = biological target: Estrogen receptor beta (Homo sapiens) (UniProt Q92731); test: qHTS assay to identify small molecule agonists of the estrogen receptor beta (ER-beta) signaling pathway (AID 1259377; active = well fitted activation curve with a large enough effect in the signal ratio in the repeat runs, not every such curve was filed as active; the % refers to the signal ratio; note: potency is the fitted concentration of half-maximal effect); settings: ER-beta-UAS-bla HEK293T, beta-lactamase FRET ratio, 16 h; series mostly up to 92.4 µM
Outline: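 Beta-lactamase reporter readout: fluorescence of LiveBLAzer B/G FRET substrate after 2 h at room temperature, following 16 h compound treatment of ER-beta-UAS-bla HEK293T cells at 37C in 2% charcoal-stripped FBS medium.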

[8] = qHTS assay to identify small molecule antagonists of the sonic hedgehog signaling (Shh) pathway (AID 1259369; calls by dose curve; note: nearly all actives have a fitted effect of over 45% in size); settings: NIH/3T3 Gli1-Luc reporter, Shh antagonist, luminescence 24 h; series mostly up to 92.4 µM
Outline: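 Luminescence readout: firefly Luc under Gli1 response element in 3T3Gli1-Luc cells (NIH/3T3 clone). Antagonist mode, stimulation by conditioned medium; compound exposure 24hr at 37 C, 5% CO2.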
% is set by controls: 0 for no effect and ±100 for the full control effect.

Sequence of Estrogen receptor beta (Homo sapiens) (Q92731 whole entry, looked up): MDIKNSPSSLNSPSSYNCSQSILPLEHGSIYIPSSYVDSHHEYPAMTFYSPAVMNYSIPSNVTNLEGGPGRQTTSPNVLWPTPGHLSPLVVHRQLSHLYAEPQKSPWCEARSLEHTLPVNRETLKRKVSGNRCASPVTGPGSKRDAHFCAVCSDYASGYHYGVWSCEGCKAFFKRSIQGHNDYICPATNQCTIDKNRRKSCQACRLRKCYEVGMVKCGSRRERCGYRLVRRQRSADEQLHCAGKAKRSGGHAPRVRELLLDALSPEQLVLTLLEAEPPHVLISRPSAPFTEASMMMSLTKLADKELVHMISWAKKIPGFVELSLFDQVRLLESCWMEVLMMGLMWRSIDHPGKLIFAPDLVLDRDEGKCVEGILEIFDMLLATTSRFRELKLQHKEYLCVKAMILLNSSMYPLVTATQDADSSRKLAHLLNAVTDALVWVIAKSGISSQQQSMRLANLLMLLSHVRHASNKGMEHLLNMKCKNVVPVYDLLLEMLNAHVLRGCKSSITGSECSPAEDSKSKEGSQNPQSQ

O=[N+]([O-])c1ccc(/C=N\O)o1
inactive: outcome [1] | Potency [2] | outcome [3] | Potency [4] | Potency [5] | outcome [6] | Potency [7]

NCCCC(N)(C(=O)O)C(F)F (centres undefined)
inactive: outcome [1] | Potency [2] | outcome [3] | Potency [4] | Potency [5] | outcome [6] | Potency [8]

CCCc1nn(C)c2c(=O)[nH]c(-c3cc(S(=O)(=O)N4CCN(C)CC4)ccc3OCC)nc12
inactive: outcome [1] | Potency [2] | Potency [4] | Potency [5] | outcome [6]

C[N+]12CCC(CC1)C(OC(=O)C(O)(c1ccccc1)c1ccccc1)C2 (centres undefined)
inactive: outcome [1] | Potency [2] | outcome [3] | Potency [4] | Potency [5] | outcome [6] | Potency [8]

COc1cc2c(cc1OC)-c1cc3ccc(OC)c(OC)c3c[n+]1CC2
inactive: Potency [2] | outcome [3] | Potency [4] | Potency [5] | outcome [6] | Potency [8]

Nc1ccncc1N
inactive: outcome [1] | Potency [2] | Potency [4] | Potency [5] | outcome [6] | Potency [8] | Potency [7]

O=C(O)CNC(=O)c1ccccc1
inactive: outcome [1] | Potency [2] | outcome [3] | Potency [4] | Potency [5] | outcome [6] | Potency [8] | Potency [7]

CCN[C@@H]1C[C@H](N)[C@@H](OC2OC(CN)=CCC2N)[C@H](O)[C@H]1O[C@H]1OC[C@](C)(O)[C@H](NC)[C@H]1O (some centres undefined)
inactive: outcome [1] | activity change, negative = inhibition [2] 3.34% [at 0.349 µM] | activity change, negative = cytotoxicity [3] 1.54% [at 0.349 µM] | viability change, negative = cytotoxic [4] -1.56% [at 0.349 µM] | viability change, negative = cytotoxic [5] 0.171% [at 0.349 µM] | activity change [6] 0.0974% [at 0.349 µM] | activity change, negative = inhibition [8] 2.07% [at 0.349 µM]

COC(=O)C1=C(C)NC(C)=C(C(=O)OC(C)C)C1c1cccc2nonc12 (centres undefined)
inactive: outcome [1] | Potency [2] | outcome [3] | outcome [6] | Potency [7]

NCCCC[C@H](N[C@@H](CCc1ccccc1)C(=O)O)C(=O)N1CCC[C@H]1C(=O)O
inactive: outcome [1] | Potency [2] | outcome [3] | Potency [4] | Potency [5] | outcome [6] | Potency [8]

CC(C(=O)O)c1cccc(Oc2ccccc2)c1 (centres undefined)
inactive: outcome [1] | Potency [2] | outcome [3] | Potency [4] | Potency [5] | outcome [6] | Potency [8]

c1ccc2sc(SN3CCOCC3)nc2c1
inactive: outcome [1] | Potency [4] | Potency [5] | outcome [6] | Potency [8] | Potency [7]

CN1CCN(c2cc3c(nn2)Oc2ccccc2N3C)CC1
inactive: outcome [1] | activity change, negative = cytotoxicity [3] 2.56% [at 19 µM] | viability change, negative = cytotoxic [4] 8.2% [at 19 µM] | viability change, negative = cytotoxic [5] 0.668% [at 19 µM] | activity change [6] 5.44% [at 18.9 µM] | activity change, negative = inhibition [8] -8.36% [at 19 µM] | activation [7] 7.81% [at 19 µM]
active: Potency [2] 4.61 µM

COc1cc(C)nc(-n2nc(C)cc2OC)n1
inactive: outcome [1] | Potency [2] | Potency [4] | Potency [5] | outcome [6] | Potency [8]

COc1ccccc1OCC1CNC(=O)O1 (centres undefined)
inactive: PLD induction [1] 3.13% [at 7.66 µM] | Potency [2] | outcome [3] | Potency [4] | Potency [5] | outcome [6] | Potency [8]

C[C@@H]1CCC[C@H](C)N1
inactive: outcome [1] | Potency [2] | outcome [3] | Potency [4] | Potency [5] | outcome [6] | Potency [8] | Potency [7]

COc1cc(C(=O)NCc2ccc(OCCN(C)C)cc2)cc(OC)c1OC
inactive: outcome [1] | Potency [2] | Potency [4] | Potency [5] | outcome [6] | Potency [8]

NC(=O)N[C@@H](CCC(=O)O)C(=O)O
inactive: outcome [1] | Potency [2] | outcome [3] | Potency [4] | Potency [5] | outcome [6] | Potency [8]

C=CN1CCCCCC1=O
inactive: Potency [2] | outcome [3] | Potency [4] | Potency [5] | outcome [6] | Potency [8]

CCCCCCCCCCCCSC
inactive: Potency [2] | outcome [3] | Potency [4] | Potency [5] | outcome [6] | Potency [8] | Potency [7]

CCCCCCC#CC(=O)OC
inactive: Potency [2] | outcome [3] | Potency [4] | Potency [5] | outcome [6] | Potency [8] | Potency [7]

O=Cc1cccc(Br)c1
inactive: Potency [2] | outcome [3] | Potency [4] | Potency [5] | outcome [6] | Potency [8]

CNCCO
inactive: Potency [2] | outcome [3] | Potency [4] | Potency [5] | outcome [6] | Potency [8] | Potency [7]

O=C1CCCCCCCCCCCCCCO1
inactive: Potency [2] | outcome [3] | Potency [4] | Potency [5] | outcome [6] | Potency [8] | Potency [7]

NO
inactive: Potency [2] | outcome [3] | Potency [4] | Potency [5] | outcome [6] | Potency [8]

O=C1c2ccccc2C(=O)c2cc(O)ccc21
inactive: Potency [4] | Potency [5] | outcome [6] | Potency [8]
active: Potency [2] 7.7 µM | Potency [7] 5.45 µM

CCN1CCOCC1
inactive: Potency [2] | outcome [3] | Potency [4] | Potency [5] | outcome [6] | Potency [8]
